Screening data deposited in PubChem BioAssay by several laboratories.
Rv3671c protease = Rv3671c serine protease inhibitors, primary screen, biochemical, fluorescence polarization, M. tuberculosis H37Rv | inhibition, % at 5.96 µM | 320,000 tested, 0.048% active | P9WHR9; in the data active = inhibition above about 38%;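 note: extracellular domain of Rv3671c used as enzyme; 0% = enzyme with DMSO and 100% = no enzyme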
GDH-TPI counter-1 = GDH-TPI coupling enzyme inhibitors, primary screen, artefact control for M. tuberculosis FBA inhibitor project, biochemical, absorbance, full deck; 360,000 tested, 1.2% active; GDH-TPI coupled enzyme counterscreen, NADH absorbance; inhibition, % at 4.8 µM; AID 588335, 2011; in the data active = inhibition above about 30%;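 note: 0% = DMSO wells and 100% = wells lacking the enzyme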
FBA Mtb inh = Mtb FBA enzyme inhibitors, primary screen, biochemical, fluorescence, strain H37Rv; purified M. tuberculosis FBA, fluorescence read-out; inhibition, % at 1 µM; Fructose-bisphosphate aldolase (Mycobacterium tuberculosis (strain ATCC 25618 / H37Rv)), …; 360,000 tested, 2.3% active; AID 588726, 2011;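 note: 0% = vehicle and 100% = reference inhibitor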
RecA splice inh = Mtb RecA intein splicing inhibitors, primary screen, biochemical, fluorescence, HTS; inhibition, % (no concentration beside the values); cell-free RecA intein splicing; 290,000 tested, 0.75% active; AID 2221, 2009; in the data active = inhibition above about 30%; inconclusive = no clear call, values can overlap the other calls;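 note: 0% = vehicle wells and 100% = reference inhibitor control wells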
Mtb bLac sens = beta-lactam sensitization of Mtb H37Rv, H37Rv; inhibition, % at 25 µM; M. tuberculosis H37Rv growth with meropenem, percent inhibition; 330,000 tested, 0.27% active; call rule not given here;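 note: growth measured after seven days incubation then overnight dye step; 0% = bacteria only wells and 100% = bacteria with antibiotic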
Mtb UGM inh = M. tuberculosis UGM enzyme inhibitors, primary screen, biochemical, fluorescence polarization, single point | UDP-galactopyranose mutase (Mycobacterium tuberculosis (strain ATCC 25618 / H37Rv)), … | purified UGM, fluorescence polarization probe displacement | inhibition, % at 10 µM | 320,000 tested, 0.06% active; in the data active = inhibition above about 10%, passing the limit was not always enough; inconclusive = no clear call, values can overlap the other calls
Target sequence (P9WIQ1 whole entry, looked up): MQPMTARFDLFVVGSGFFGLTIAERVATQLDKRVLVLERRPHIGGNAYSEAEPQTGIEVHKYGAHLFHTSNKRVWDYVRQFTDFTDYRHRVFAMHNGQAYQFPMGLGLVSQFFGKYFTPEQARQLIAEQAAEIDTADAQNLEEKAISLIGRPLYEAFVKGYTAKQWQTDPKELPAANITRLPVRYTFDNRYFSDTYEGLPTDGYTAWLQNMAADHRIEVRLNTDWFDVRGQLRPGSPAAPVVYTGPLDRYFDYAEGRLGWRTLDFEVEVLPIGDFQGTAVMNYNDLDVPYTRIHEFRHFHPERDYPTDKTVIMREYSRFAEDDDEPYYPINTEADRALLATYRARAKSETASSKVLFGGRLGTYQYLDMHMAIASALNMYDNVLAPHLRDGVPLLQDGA
Mtb FBA confirm = M. tuberculosis aldolase blockers, biochemical, fluorescence, strain H37Rv, confirmation; shares compounds with FBA Mtb inh; purified M. tuberculosis FBA, fluorescence read-out; inhibition, % at 1 µM; 5,600 tested, 78% active;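 note: 0% = vehicle wells and 100% = reference inhibitor wells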
GDH-TPI counter-2 = GDH-TPI coupling enzyme inhibitors, artefact control for M. tuberculosis FBA inhibitor project, biochemical, fluorescence, high throughput. shares compounds with FBA Mtb inh. GDH-TPI coupled enzyme counterscreen. inhibition, % at 1 µM. 5,600 tested, 81% active. AID 652141, 2013; in the data active = inhibition above about 10%
GDH-TPI dose = GDH-TPI coupling enzyme inhibitors, dose response, artefact control for M. tuberculosis FBA inhibitor project, biochemical, fluorescence, IC50; shares compounds with FBA Mtb inh; GDH-TPI coupled enzyme assay, artifact counterscreen; IC50, µM; 170 tested, 79% active; AID 652145, 2013; call rule not given here
Active calls of the source: *; ? = inconclusive; . = no result given; + = active, no number. An excerpt weighted towards active compounds, which were near 4% of everything screened. Cut-off read from the data, not from the text of the source, unless noted: active = inhibition above about 27%; inactive = the rest.

SMILES | Rv3671c protease | GDH-TPI counter-1 | FBA Mtb inh | RecA splice inh | Mtb bLac sens | Mtb UGM inh | Mtb FBA confirm | GDH-TPI counter-2 | others
COc1ccc(OC)c(Nc2c3ccccc3nc3ccccc23)c1 | -11.2 | -1.7 | 2.2 | 15.6 | 15.5 | 2.0 | . | .
COc1ccc(C(NC(=O)CN2CCCCCC2)c2ccc(OC)cc2)cc1 | 8.3 | -1.5 | -0.6 | 1.1 | -8.4 | -4.4 | . | .
CCOC(=O)COc1ccc2c3c(c(=O)oc2c1)CCCC3 | -2.8 | 0.0 | 32.2* | -1.2 | 98.7 | 0.7 | + | 181.6*
Cc1ccc(NC(=O)COC(=O)C2=NNC(=O)CC2)c(Br)c1 | -7.7 | 4.4 | 5.7 | . | -3.4 | 0.1 | . | .
Cc1cc(=O)[nH]c(N/N=C/c2ccc(Cl)cc2Cl)n1 | 6.5 | 4.6 | 2.9 | -3.2 | -0.3 | -1.0 | . | .
CCS(=O)(=O)c1ccc2c(c1)NC(=O)C(CCCl)O2 (configuration not stated) | -4.5 | -3.1 | 77.6* | 0.4 | 1.2 | -0.4 | 140.1* | 112.0*
CN1CCN(CCCNC(=O)c2cn(C3CCCCC3)c(=O)c3c2c2ccccc2n3C)CC1 | -2.2 | 11.2 | 30.7* | 2.0 | -1.8 | 2.3 | 36.9* | 40.9*
CCCCCn1c(NC(=O)c2ccco2)c(C(=O)OCC)c2nc3ccccc3nc21 | -29.5 | 17.0 | 54.2* | -77.4 | 4.5 | -1.9 | 134.2* | 100.3*
O=C(Cc1cc(=O)oc2cc(O)ccc12)N[C@@H](Cc1c[nH]c2ccccc12)C(=O)O | 12.0 | 17.6 | 37.1* | -18.9 | -1.9 | -0.5 | + | 160.9*
COc1ccc(C(O)c2ncc(-c3ccc4ccccc4c3)[nH]2)cc1 (configuration not stated) | . | 5.4 | 31.7* | . | . | . | + | +
O=C(O)CN(c1ccccn1)S(=O)(=O)c1ccc(Cl)cc1 | -1.3 | 11.2 | 35.1* | 5.1 | -7.3 | -3.0 | 39.2* | 36.1*
O=C(Nc1ccccc1)c1cc2ccccc2o1 | -12.7 | 6.1 | -3.8 | 1.6 | 94.8 | 2.8 | . | .
CCC1CN(C(=O)NCc2cccc(OC)c2)c2ccccc2O1 (configuration not stated) | . | 3.5 | 67.9* | 2.7 | 2.7 | -1.2 | -0.4 | -5.7
Cc1ccc(C(=O)NC2CCN(S(=O)(=O)c3ccccc3F)CC2)cc1 | -11.6 | 9.4 | 0.0 | -0.2 | -2.6 | -3.0 | . | .
COc1cccc(-c2cc(CNC(=O)[C@H]3O[C@@H](n4ccc(=O)[nH]c4=O)[C@H](O)[C@@H]3O)no2)c1 | . | . | -1.3 | . | . | . | . | .
O=C1C=CC2=C3c4cc(O)c(O)cc4CC3(O)COC2=C1O (configuration not stated) | . | 19.6 | 1.4 | . | . | . | . | .
Nc1cc(C(=O)O)ccc1Nc1ccccc1 | -19.1 | 7.7 | 91.0* | 4.0 | 38.5 | 0.5 | 125.9* | 113.3*
Cc1cc(NC(=O)CSc2nccn2-c2cccc(Cl)c2)no1 | -1.9 | 15.1 | -0.7 | -1.2 | -6.3 | 1.2 | . | .
Cc1c(C(=O)NCc2ccc(C#N)cc2)sc(=O)n1Cc1ccccn1 | . | 7.2 | 3.7 | . | . | . | . | .
COC(=O)C1=CN(CCOC23CC4CC(CC(C4)C2)C3)C=C(C(=O)OC)C1c1ccsc1 | -1.4 | -0.9 | 62.6* | -23.5 | -2.9 | 2.5 | 100.8* | 85.3*
O=c1cc(CSc2nc3ccccc3c(=O)[nH]2)c2ccc(O)cc2o1 | . | 21.0 | 28.3* | -1.0 | . | . | 101.7* | 74.9*
